Assay results taken from PubChem BioAssay AID1625 (Sanford-Burnham Center for Chemical Genomics, 2009).
In all, about 190,000 compounds went through this assay and about 570 (0.3%) were called active.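 How the source made its calls: active means z-score above 3 at 5 µM with at least 500 cells counted in the well; inconclusive means wells under 500 cells, flagged as cytotoxic or low count; inactive means the rest.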 This excerpt belongs to a sample that is enriched for actives.

Experiment: up-regulation of insulin promoter-GFP reporter – imaging, high-content screening, mouse beta cells (AID 1625);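 on cell count: total cells summed across four imaged fields per well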
Settings: MIN6 insulin promoter-GFP reporter, at 5 µM; cell count: measured here: cytotoxicity, nuclei count; z-score: stronger effect = higher value

SMILES | cell count | z-score
COc1ccc(C(=O)C2CCCN(C(=O)c3cc4nc(C)cc(C)n4n3)C2)cc1F (configuration not stated) | 1470 cells | -0.02 (inactive)
CC1CCN(c2ccc([N+](=O)[O-])cc2C(N)=O)CC1 | 1470 cells | 0.15 (inactive)
O=C(O)C(c1ccccc1)C1(O)CCCCC1 (configuration not stated) | 1390 cells | 0.43 (inactive)
COc1ccc(NC(=O)CCN2C(=O)/C(=C/c3ccc4c(c3)OCO4)SC2=S)cc1 | 965 cells | -0.34 (inactive)
O=C(CCN1C(=O)/C(=C/c2cccs2)SC1=S)NNC(=O)c1cccc(O)c1 | 1100 cells | 3.43 (active)
COc1ccc(Nc2cc(=O)n(-c3ccccc3)c3c2c(=O)n(C)c(=O)n3C)cc1 | 991 cells | 0.04 (inactive)
CC(C)NC(=O)/C(C#N)=C\c1ccc(N(C)C)c(Br)c1 | 1460 cells | 0.33 (inactive)
CCOc1ccc(C2C(C(=O)O)c3ccccc3C(=O)N2CCN2CCOCC2)cc1 (configuration not stated) | 1350 cells | 4.94 (active)
O=C(CN1CCN(Cc2ccccc2)CC1)NC(c1ccccc1)c1ccccc1 | 847 cells | 0.25 (inactive)
CCn1c2ccccc2c2cc(NC(=O)Nc3ccc([N+](=O)[O-])cc3C)ccc21 | 1070 cells | -0.69 (inactive)
COC(=O)c1sccc1NC(=O)c1csc2c1CCCC2 | 1260 cells | -0.75 (inactive)
COc1ccc(-c2nnn(CC(=O)N(CCO)C(C(=O)NC3CCCC3)c3ccc(F)cc3)n2)cc1 (configuration not stated) | 941 cells | 3.28 (active)
Cc1ccc(NNC(=O)C2CCC2)cc1C | 1450 cells | -0.26 (inactive)
CN(C)/C=C1/Nc2ccccc2C1=O | 636 cells | 4.71 (active)
O=C(Nc1ccc(Cl)cc1)/C(=C1\CCCN1)[N+](=O)[O-] | 1400 cells | 0.56 (inactive)
O=C(COC(=O)/C=C/c1ccc2c(c1)OCO2)NC1CCS(=O)(=O)C1 (configuration not stated) | 933 cells | -0.06 (inactive)
CN1CCN(C(c2cc3cc4c(cc3[nH]c2=O)OCCO4)c2nnnn2C2CCCC2)CC1 (configuration not stated) | 1180 cells | -0.16 (inactive)
Cc1cc(C)c(NC(=O)CN2C(=O)NC(Cc3ccccc3)C2=O)c(C)c1 (configuration not stated) | 1480 cells | 0.2 (inactive)
CC(C)OP(=O)(OC(C)C)C(Nc1ccccc1)c1cccc([N+](=O)[O-])c1 (configuration not stated) | 992 cells | -0.35 (inactive)
Cc1nn(CC2CC2)c(=O)n1N(C)c1ncc(C(F)(F)F)cc1Cl | 1660 cells | -0.16 (inactive)
CCOc1ccc(NS(=O)(=O)c2cc(C)c(C)cc2C)cc1 | 1460 cells | 0.61 (inactive)
c1ccc(Nc2nc(N3CCOCC3)c3ccccc3n2)cc1 | 637 cells | -1.26 (inactive)

SMILES | cell count | z-score
O=C(Cn1c(N2CCN(C/C=C/c3ccccc3)CC2)nc2ccccc21)c1ccccc1 | 1150 cells | -0.35 (inactive)
CCOC(=O)C1=C(CN2CCCCCC2)NC(=O)NC1c1cccc([N+](=O)[O-])c1 (configuration not stated) | 1200 cells | 0.23 (inactive)
O=c1c2cc(-c3ccccc3)sc2nc2n1N=C(c1cccs1)CS2 | 940 cells | 0.28 (inactive)
CCOc1ccc(-n2cnc3c(=O)[nH]c(N)nc32)cc1 | 1510 cells | -0.16 (inactive)
O=S(=O)(c1ccc(Cl)cc1)N1CCCN(c2ccc(C(F)(F)F)cn2)CC1 | 1100 cells | -0.98 (inactive)
O=[N+]([O-])c1ccccc1NCc1ccccc1Cl | 1120 cells | 0.76 (inactive)
O=C(Cc1ccccc1)N1N=C(c2ccncc2)CC1(O)C(F)(F)F (configuration not stated) | 1110 cells | -0.48 (inactive)
Cn1c(SCC(=O)c2ccc(F)cc2)nnc1-c1ccccn1 | 1430 cells | -0.19 (inactive)
COc1ccc(C2C(C(=O)Nc3ccccc3OC)=C(C)Nc3nnnn32)c(OC)c1 (configuration not stated) | 1590 cells | 0.06 (inactive)
CCOCCCN(C(=O)Cn1nnc(-c2ccc(OC)c(OC)c2)n1)C(CC)C(=O)NC1CCCC1 (configuration not stated) | 1200 cells | 1.26 (inactive)
CN1CCN(CCNC(=O)Nc2ccc([N+](=O)[O-])cc2)CC1 | 1230 cells | 0.23 (inactive)
CN(CCCNC(=O)CN1C(=O)CC(C)(C)S(=O)(=O)c2ccccc21)C1CCCCC1 | 1010 cells | 3.03 (active)
C=CCC(Nc1ccccc1)c1cccc(OC)c1OC (configuration not stated) | 1080 cells | -0.62 (inactive)
O=C(CCn1nnc2ccccc2c1=O)N[C@@H](Cc1c[nH]c2ccccc12)C(=O)O | 1030 cells | 0.15 (inactive)
Cc1ccnc(NC(=O)CCCOc2ccccc2)c1 | 1410 cells | -0.12 (inactive)
Cc1ccccc1Cn1c2ccccc2c2cnn(CC(=O)NCc3ccco3)c(=O)c21 | 1130 cells | -0.15 (inactive)
Cc1ccc(OCC(=O)c2cc(C)n(Cc3ccco3)c2C)c([N+](=O)[O-])n1 | 717 cells | 0.32 (inactive)
Cc1cc(/C=N/Nc2ccc([N+](=O)[O-])cn2)c(C)n1-c1cccc(C(=O)O)c1 | 1080 cells | -0.44 (inactive)
CCCCCOC(=O)C1=C(C)Nc2nnnn2C1c1ccc(OC)c(OC)c1OC (configuration not stated) | 1410 cells | 3.26 (active)
Cc1cccc(C(=O)Nc2ccccc2C(=O)NCc2cccnc2)c1 | 1550 cells | 0.35 (inactive)
Cc1nc(Cl)c(C#N)c2c1CCCC2 | 1110 cells | 0.33 (inactive)
O=C(NN1C(=O)C2C(C1=O)C1C=CC2C12CC2)c1ccccc1Cl (configuration not stated) | 1130 cells | -0.03 (inactive)

SMILES | cell count | z-score
COc1cccc(NCCC(=O)c2cccc([N+](=O)[O-])c2)c1 | 1430 cells | -0.59 (inactive)
COc1ccc(N2C(=O)C(Cc3ccccc3)NC2=S)cc1 (configuration not stated) | 1180 cells | 0.5 (inactive)
CC1=C(C(N)=O)C(c2sccc2C)n2nnnc2N1 (configuration not stated) | 787 cells | 1.11 (inactive)
COc1ccc(-c2nc(CCNC(=O)c3ccc(Br)o3)cs2)cc1 | 1790 cells | -0.21 (inactive)
CC(C)OCCCNC(=O)C1CC(=O)N(C2CCCCCCC2)C1 (configuration not stated) | 1560 cells | -0.3 (inactive)
COc1ccc(-n2c(SCC(=O)OC(C)C)nnc2-c2ccccn2)cc1 | 1260 cells | 0.29 (inactive)
Clc1ccc2nc(-c3ccccc3)nc(C(Cl)Cl)c2c1 | 892 cells | -0.12 (inactive)
Cc1ccc(Oc2nc(-c3ccccn3)nc3ccccc23)cc1 | 1010 cells | -0.89 (inactive)
NS(=O)(=O)c1ccc(NC(=O)COC(=O)c2cc3ccccc3oc2=O)cc1 | 1430 cells | 0.45 (inactive)
O=C(Cc1cccc2ccccc12)NCCC1=CCCCC1 | 1280 cells | -0.27 (inactive)
O=C1CN(C(=O)COC(=O)c2cnc(Cl)c(Cl)c2)c2ccccc2N1 | 1340 cells | 0.22 (inactive)
[O-][N+]12CCCCC1CCCC2CO (configuration not stated) | 977 cells | 0.05 (inactive)
O=C(NCCc1csc(-c2ccccc2)n1)c1ccccc1F | 879 cells | 4.15 (active)
c1ccc2[nH]c(NCCN3CCOCC3)nc2c1 | 1180 cells | 0.66 (inactive)
Cc1cc2c(c(=O)n1Cc1ccco1)C(c1ccccc1)C(C#N)=C(N)O2 (configuration not stated) | 961 cells | -0.43 (inactive)
CC(=O)N1N=C(c2ccncc2)OC1(Cc1ccccc1)Cc1ccccc1 | 1090 cells | 0.04 (inactive)
COc1ccc(C2C(C(=O)N3CCN(c4ccc(OC)cc4)CC3)c3ccccc3C(=O)N2C)cc1 (configuration not stated) | 1330 cells | -1.17 (inactive)
Cc1cc(C(=O)N/N=C/c2ccc(N3CCOCC3)cc2)c(C)o1 | 987 cells | 0.32 (inactive)
Cc1cc(C)cc(NC(=O)C2CCN(c3nc(C)cc(C)n3)CC2)c1 | 1460 cells | -0.69 (inactive)
COC(=O)c1sccc1NC(=O)c1cc(OC)c(OC)c(OC)c1 | 1440 cells | 3.71 (active)
CN1CCN(C(=O)/C(=C\c2cccs2)NC(=O)c2cccs2)CC1 | 1240 cells | 6.06 (active)
Cn1ccc(NC(=O)Nc2ccc(Cl)cc2)n1 | 1320 cells | 0.16 (inactive)

SMILES | cell count | z-score
COc1cc(/C=N/Nc2nc3ccccc3s2)ccc1O | 924 cells | -0.19 (inactive)
Cc1ccc(SC(C)C(=O)NCc2ccc(F)cc2)cc1 (configuration not stated) | 1600 cells | 0.03 (inactive)
O=S(=O)(NC(=S)Nc1ccccc1)c1ccc(F)cc1 | 1080 cells | -0.63 (inactive)
Oc1ccc(/C=N/Nc2nc(-c3ccccc3F)nc3ccccc23)c(O)c1 | 1070 cells | 3.69 (active)
CC(C)CCN1CCN(C/C=C/c2ccco2)CC1CCO (configuration not stated) | 1410 cells | 1.56 (inactive)
COc1ccc(-c2[nH]ncc2CN(Cc2nccn2C)C(C)C)cc1F | 1490 cells | -1.07 (inactive)
O=C(CSc1nc2ccccc2s1)Nc1ccc(C(=O)O)cc1 | 1290 cells | 0.75 (inactive)
Cc1ccc(CNC(=O)CC2Sc3ccccc3NC2=O)cc1 (configuration not stated) | 1420 cells | -0.57 (inactive)
N#C/C(=C/c1ccc(-c2ccccc2[N+](=O)[O-])o1)C(=O)NCCN1CCCCC1 | 1040 cells | 0.44 (inactive)
CN1CCN(C(=O)/C(=C\c2ccc3c(c2)OCO3)NC(=O)c2cccs2)CC1 | 1300 cells | 0.04 (inactive)
CN1CCNC(=O)C1CC(=O)NCCC1=CCCCC1 (configuration not stated) | 1390 cells | 3.77 (active)
Cc1cc(/C=N/n2cnnc2)c(C)n1-c1cccc(C(=O)O)c1 | 1240 cells | 4.18 (active)
COc1ccc(NS(=O)(=O)c2ccc(Oc3c(C#N)cccc3C#N)cc2)cc1 | 558 cells | -2.43 (inactive)
CSc1ccc(CN2C(=O)NC3(CCCCCC3)C2=O)cc1 | 1210 cells | -0.36 (inactive)
CCOc1cccc(SCc2noc(C(=O)NC(C)C)c2C(=O)O)c1 | 1590 cells | -0.64 (inactive)
CNC(=S)NNC(=O)c1cccn(Cc2ccccc2)c1=O | 1390 cells | -0.17 (inactive)
Cc1ccc(C(=O)NC(=S)Nc2ccc(N3CCOCC3)cc2)cc1 | 1440 cells | -0.06 (inactive)
Cc1cc(C)c2[nH]c(=O)c(CN(Cc3ccccc3)C(=S)NCCCN(C)C)cc2c1 | 1260 cells | -0.25 (inactive)
Cc1cccc2cc3c(N)c(C(=O)N4CCCc5ccccc54)sc3nc12 | 725 cells | 6.25 (active)
Cc1cccc(-n2c(C)cc(/C=N/NC(N)=S)c2C)c1 | 1370 cells | 0.39 (inactive)
